From PubChem BioAssay AID686978 (National Center for Advancing Translational Sciences (NCATS), 2013)
In all, about 420,000 compounds went through this assay and about 64,000 (15%) were called active. Another 27% or so got no clear call; they are omitted. The call rests on the fitted dose curve; in most records, active means well fitted inhibition curve with a large enough effect; inconclusive means small, poorly fitted or top-dose-only effect; inactive means flat fitted curve, though single readings scatter. Only a sample is shown. A call without a number means that no potency is given here. Peptide text beside a SMILES is read from it.

assay: qHTS for Inhibitors of human tyrosyl-DNA phosphodiesterase 1 (TDP1): qHTS in cells in absence of CPT; conditions: DT40 Tdp1-/- hTDP1 cells, no CPT, ATP luminescence, 48 h; activity change, negative = growth inhibition: at 46.2 µM (top of the series); further: nearly all actives have a fitted effect of over 55% in size
Method in brief: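 DT40 Tdp1-/-;hTDP1 cells, no CPT (DMSO vehicle only), 400 cells/well; compounds pin-transferred; ≥48 hr, 37 °C; CellTiter-Glo 30 min RT dark, luminescence read.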
Potency means the concentration at half of the fitted maximal effect.

Row | SMILES | Potency
1 | O=C(O)c1ccccc1-c1ccccc1C(=O)Nc1ccccc1Br | inactive
2 | CCOc1ccc(CNCCSc2nnnn2C)cc1 | inactive
3 | CCCc1cc(=O)[nH]c(SCc2ccc(C#N)cc2)n1 | inactive
4 | CCc1ccc(NS(=O)(=O)c2ccc3[nH]cc(C(=O)NCCc4cccc(C)c4)c(=O)c3c2)cc1 | inactive
5 | CC1(C)OC2CC3C4CCC5=CC(=O)CCC5(C)C4(F)C(O)CC3(C)[C@]2(C(=O)CCl)O1 (stereo not given in full) | inactive
6 | Cc1[nH]c2ccccc2c1-c1ccc(Cl)nn1 | inactive
7 | Cc1cc(NC(=O)Nc2ccccc2)n(-c2ccccc2)n1 | inactive
8 | Cc1ccc2nc(CNC(=O)c3ccccc3)[nH]c2c1 | inactive
9 | O=[N+]([O-])c1ccccc1/C=C/CN1CCC(O)CC1 | inactive
10 | CCn1c(CNc2ccc(OC)cc2)nnc1SCC(=O)c1ccc(OC)cc1 | inactive
11 | CCOc1ccc(-c2nonc2NC(=O)c2oc3ccc(C)cc3c2C)cc1OCC | inactive
12 | CCCCNC1(C#N)CCN(Cc2ccccc2)CC1 | inactive
13 | CC[C@H](C)CCCCC(=O)N[C@@H](CCN)C(=O)N[C@H](C(=O)N[C@@H](CCN)C(=O)N[C@H]1CCNC(=O)[C@H]([C@@H](C)O)NC(=O)[C@H](CCN)NC(=O)[C@H](CCN)NC(=O)[C@H](CC(C)C)NC(=O)[C@@H](CC(C)C)NC(=O)[C@H](CCN)NC1=O)[C@@H](C)O (HELM PEPTIDE1{[CC[C@H](C)CCCCC(=O)[*:2]].[Dab].T.[Dab].[Dab].[Dab].[dL].L.[Dab].[Dab].T}$PEPTIDE1,PEPTIDE1,5:R3-11:R2$$$V2.0) | inactive
14 | CNC(=O)C1CN(C(=O)c2cccc(S(=O)(=O)N3CCc4ccccc43)c2)c2ccccc2O1 (stereo not given) | 5.8 µM (active)
15 | Cc1ccc(C(=O)Nc2ccccc2-c2ccccc2)cc1S(=O)(=O)Nc1ccccc1 | 14.6 µM (active)
16 | Cc1ccc(S(=O)(=O)N(CCCN(C)C)Cc2ccc3c(c2)OCO3)cc1 | inactive
17 | O=C(CSc1nnc(Cn2cnc3ccccc32)o1)c1ccccc1 | 10.3 µM (active)
18 | CC(=O)N1C(=O)/C(=C2\SC(=S)N(NC(=O)c3ccc(O)cc3)C2=O)c2ccccc21 | inactive
19 | O=c1c(-c2ccc(F)c(F)c2)nc2cncnc2n1-c1ccccc1 | inactive
20 | CCOC(=O)C1=CC[C@@H](c2ccncc2)N(S(=O)(=O)c2ccc(C)cc2)C1 | 23.1 µM (active)

Row | SMILES | Potency
21 | O=C(COc1ccc([N+](=O)[O-])cc1)Nc1cccc(C(=O)Nc2ccccc2C(=O)O)c1 | inactive
22 | Cc1ccc(N2C(=O)C(NC(=O)c3c(F)cccc3F)(C(F)(F)F)C3=C2CC(C)(C)CC3=O)cc1 (stereo not given) | inactive
23 | C=C(Br)Cn1c(CCCC)nc2ccccc21 | 11.6 µM (active)
24 | CC(C)Cn1c(N)c(C(=O)COC(=O)CN2C(=O)C3CC=CCC3C2=O)c(=O)n(C)c1=O (stereo not given) | 9.2 µM (active)
25 | COc1ccc(CNC(=O)c2ccc(-c3cccnc3)c3ccoc23)cc1OC | 18.4 µM (active)
26 | COc1cc2c(cc1OC)C(c1ccncc1)CC(=O)N2 (stereo not given) | inactive
27 | Oc1cc(O)c2c(c1)OC(c1ccc(O)c(O)c1)C(O)C2 (stereo not given) | inactive
28 | Cc1ccc(NC(=O)c2nc[nH]c2C(=O)N2CCCCC2)c(C(=O)c2ccccc2)c1 | inactive
29 | COC(=O)C1=C(C)Nc2ncnn2C1c1cccnc1 (stereo not given) | inactive
30 | C/C(=N\NS(=O)(=O)c1ccc(Br)cc1)c1cccs1 | inactive
31 | CCOC(=O)c1c(C)n(S(=O)(=O)c2ccc(C)cc2C)c2ccc(NS(=O)(=O)c3ccc(C)cc3C)cc12 | 20.6 µM (active)
32 | CCCCOc1ccc(CON(C(C)=O)C(C)=O)cc1Cl | inactive
33 | CCOC(=O)C1CCC(CN(Cc2ccc(OC)cc2)S(=O)(=O)c2ccc(F)c(C(=O)Nc3cc(C)ccc3C)c2)CC1 (stereo not given) | inactive
34 | O=C(CSc1nnc2n1CCCN2)c1ccccc1 | inactive
35 | CCCOc1cc(C)c(S(=O)(=O)n2nnc3ccccc32)cc1C | inactive
36 | O=C(CC(NCCN1CCOCC1)C(=O)O)Nc1cccc(Cl)c1 (stereo not given) | inactive
37 | Cc1noc(C)c1S(=O)(=O)NCCc1ccc(S(N)(=O)=O)cc1 | inactive
38 | CC(N)(C(=O)O)c1ccc(-c2nn[nH]n2)cc1 (stereo not given) | inactive
39 | CC(=O)NC(=O)c1ccccc1O | inactive
40 | COc1cc(NC(=O)c2cccnc2SC)cc(OC)c1 | inactive

Row | SMILES | Potency
41 | CCSCc1nc(N)nc(NCCc2ccccc2)n1 | inactive
42 | CCCC1C(c2ccccc2)C(C#N)(C#N)C2(C#N)CC1(N)NC2=O (stereo not given) | inactive
43 | Cc1cccc(-n2c(Cc3cc(=O)[nH]c(=O)[nH]3)nnc2SCC(=O)Nc2cccc(C(F)(F)F)c2)c1 | inactive
44 | COc1ccc(OC)c(S(=O)(=O)n2c([N+](=O)[O-])cnc2C)c1 | inactive
45 | COCCCn1c(=O)/c(=C/c2ccccc2OC(C)C)s/c1=C(\C#N)C(=O)Nc1ccc(C(=O)O)cc1 | 20.6 µM (active)
46 | N#CCCN1CCN(S(=O)(=O)c2ccc(S(=O)(=O)NC3CCCCC3)cc2)CC1 | inactive
47 | Cc1ccc(NC(=O)C(C)Sc2nnc(C3CC3)n2C2CC2)cc1S(=O)(=O)N1CCOCC1 (stereo not given) | inactive
48 | COc1ccc(S(=O)(=O)N2CCN(c3ccc(F)cc3)CC2)cc1-c1noc(C)n1 | inactive
49 | C#Cc1ccc(NC(=O)C2(C)CCN2C(=O)Cc2ccc(-c3ccccc3)cc2)cc1 (stereo not given) | 20.6 µM (active)
50 | Cc1ccc(-c2nn(-c3ccccc3)cc2CN(Cc2ccccc2)C(=O)CCC(=O)O)o1 | inactive
51 | O=C(c1cccs1)N1CCN(C(=O)N2CCOCC2)CC1 | inactive
52 | Nc1nonc1C(=O)NCCc1ccccc1 | inactive
53 | CCOC(=O)N1CCN(c2cc(C)c([N+](=O)[O-])cc2F)CC1 | 16.4 µM (active)
54 | O=C(O)CSc1nnc(-c2ccc3c(c2)OCO3)n1-c1ccccc1 | inactive
55 | COCCCNC(=O)CN1C(=O)CSc2ccc(S(=O)(=O)N3CCOCC3)cc21 | inactive
56 | O=C(CC[C@H]1O[C@@H](n2ccc(=O)[nH]c2=O)[C@H](O)[C@@H]1O)N[C@H](Cc1ccccc1)C(=O)NCCCN1CCCC1=O | inactive
57 | N#Cc1c(C(F)(F)F)cc(-c2ccccc2)nc1SCC(=O)N1CCOCC1 | inactive
58 | COCc1[nH]nc2c1C(C1C=CCCC1)C(C#N)=C(N)O2 (stereo not given) | 20.6 µM (active)
59 | CC1Cc2[nH][nH]c(=O)c2C(C2CCCC2)O1 (stereo not given) | inactive
60 | CCOc1ccc(-c2c(C)n([O-])c3c([n+]2=O)CCCC3)cc1 | inactive
